Test results: PubChem BioAssay AID623959 (National Center for Advancing Translational Sciences (NCATS), 2012)
The whole screen tested about 1,400 compounds, of which fewer than 10 were called active. Inconclusive results (about 8%) are left out. Calls follow the shape of the dose curve; as a rule, active = well fitted curve in the direction sought with a large enough effect; inconclusive = small, poorly fitted or top-dose-only effect, or another doubt; inactive = no such curve, though single readings can be large or run the other way. Only a sample is shown.

The compounds below were run against Transient receptor potential cation channel subfamily V member 1 (Homo sapiens) (UniProt Q8NER1) (assay: qHTS Assay for Compounds that Act as Potentiators of the Vanilloid Receptor 1: Hit Validation). Conditions: TRPV1-expressing cells, Fluo-8 calcium influx, capsaicin EC20; series mostly up to 42.1 µM.
From the text: The transient receptor potential ion channel, family V, number 1, (TRPV1) is one of the most important molecular transducers of painful stimuli and a potential target for analgesic drug development. Although recent clinical trials with orthosteric antagonists have not produced a successful drug because of a hyperthermia side effect and their tendency to block thermal noxious pain, this ion channel is undeniably well placed in the pain pathway, and the idea of blocking pain signals before they enter the CNS is an excellent concept and of proven efficacy when TRPV1 agonists are used. We propose a new approach involving allosteric modulation to impose an activity-dependent constraint within the context of inflammation and tissue damage that would alter the responsiveness of the channel in a way that an orthosteric vanilloid antagonist cannot achieve. We believe that the allosteric modulator approach has not been explored for this target. The main goal of this proposal is to identify additional, new, potent allosteric modulators of TRPV1 that can be used to investigate TRPV1 function. Our recent report provides evidence of proof of concept, but the compounds are just at the edge of utility in terms of potency. […] The question of whether they can be used as analgesic agents is complex, but if suitable compounds are identified then testing for analgesic properties will be conducted. Compounds identified as agonists were re-tested in the primary screen for hit validation. NIH Chemical Genomics Center [NCGC] NIH Molecular Libraries Probe Centers Network [MLPCN] MLPCN Grant: MH089480 Assay Submitter (PI): Michael Iadarola, National Institute of Dental and Cranofacial Research
Upon TRPV1 activation in TRPV1 cells, the channel opens and extracellular cations flow through the channel into the cytosol. A calcium binding dye (Fluo-8) becomes fluorescent when bound to calcium. This dye is pre-loaded into cells and is used as a marker for calcium influx. The amount of accumulated calcium is precisely quantified using the FDSS kinetic reader and the calcium dye. For the HTS assay, freshly prepared cells are plated at a density of 2000/well in 3 ul medium in 1536-well plates and cultured overnight at 35.5C. Cells will be loaded with 1 ul of the homogeneous calcium dye (ABD Bioquest) at room temperature for 40 to 90 minutes. Plates will be loaded into the FDSS kinetic reader and a 1 sec / cycle for 10 second baseline signal will be measured. Compound library will then be added with a pintool at 23 nl and measured kinetically for 3 minutes. This portion of the read is considered the agonist portion of the screen. Following the 3 minutes of incubation, an on board pipettor will deliver 1 ul of capsaicin for a final concentration equal to the EC20. Signal will be measured kinetically for an additional 2 minutes. This portion of the read is considered the allosteric enhancer portion of the screen. The FDSS reader has a standard filter set capable of measuring calcium bound Fluo-8 (ex=480 and em=520 nm).

Transient receptor potential cation channel subfamily V member 1 (Homo sapiens), sequence (Q8NER1 whole entry, looked up): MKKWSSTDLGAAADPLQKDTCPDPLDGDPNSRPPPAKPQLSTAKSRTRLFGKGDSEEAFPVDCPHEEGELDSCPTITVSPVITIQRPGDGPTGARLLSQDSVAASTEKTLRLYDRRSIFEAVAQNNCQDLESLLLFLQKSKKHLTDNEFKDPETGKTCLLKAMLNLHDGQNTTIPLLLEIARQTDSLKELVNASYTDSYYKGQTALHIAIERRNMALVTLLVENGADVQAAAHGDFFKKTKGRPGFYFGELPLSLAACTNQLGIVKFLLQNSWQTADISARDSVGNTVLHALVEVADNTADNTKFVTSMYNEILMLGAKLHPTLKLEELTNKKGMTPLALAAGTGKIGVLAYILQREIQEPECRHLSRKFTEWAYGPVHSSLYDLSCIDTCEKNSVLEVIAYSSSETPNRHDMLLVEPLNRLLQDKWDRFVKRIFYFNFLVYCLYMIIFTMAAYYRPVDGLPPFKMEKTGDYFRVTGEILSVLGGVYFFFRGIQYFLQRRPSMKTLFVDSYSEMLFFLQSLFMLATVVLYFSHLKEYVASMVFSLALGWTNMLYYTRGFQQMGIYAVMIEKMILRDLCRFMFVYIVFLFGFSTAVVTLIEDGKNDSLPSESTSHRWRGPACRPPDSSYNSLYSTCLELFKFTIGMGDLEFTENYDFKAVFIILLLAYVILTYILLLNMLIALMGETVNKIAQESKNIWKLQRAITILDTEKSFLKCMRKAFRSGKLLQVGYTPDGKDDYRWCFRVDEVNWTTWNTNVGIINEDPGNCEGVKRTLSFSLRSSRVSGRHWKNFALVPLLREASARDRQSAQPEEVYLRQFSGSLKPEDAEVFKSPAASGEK

Potency, inactive:
COc1cc(C)nc(-c2csc(C)n2)n1, CC(/C=C/c1ccc2c(c1)OCO2)=N\NC(=O)c1ccccc1, CCC(=O)N(CCc1ccccc1)Cc1cc2cccc(C)c2[nH]c1=O, O=C(CSc1nc2ccccc2[nH]1)c1ccccc1F, COC(=O)C(C(=O)Nc1nc2ccccc2s1)C1CCCC1 (stereo not drawn), CC(=O)c1cccc(NC(=S)NCCc2ccc(Cl)cc2)c1, COc1ccc(C(=O)Nc2ccc3ncccc3c2)cc1, CC(=O)c1ccc(Nc2ncnc3c2oc2ccccc23)cc1, CC(C)C[C@H](NC(=O)c1nc[nH]c1C(=O)N1CCC(C)CC1)C(=O)OCc1ccccc1, CCOC(=O)/C=C1\CN(CCC(C)C)S(=O)(=O)c2ccccc21, CC(C)Oc1ccc(NC(=O)c2ccncc2)cc1, O=C(N/N=C/c1cccnc1)c1ccc2c(c1)OCO2, CC(=O)CC(C)(C)S(=O)(=O)c1ccc(NC(C)=O)cc1, CC1CC(C)CN(C(=O)c2cc(S(=O)(=O)N3CCCCC3)ccc2Cl)C1 (stereo not drawn), Cc1cc(NC(=O)C(C)C)ncc1NC(=O)c1cccc(F)c1, O=C(/C=C/c1cccc2ccccc12)N1CCOCC1, Cc1cccc(NCc2cc(Cl)cc(Cl)c2O)n1, CCN(c1ccccc1)S(=O)(=O)c1ccc2c(c1)N(C(C)=O)CCO2, CCC(=O)Nc1cccc(NC(=O)c2ccc3c(c2)OCCO3)c1, COc1cc2[nH]c(C(=O)Nc3ccc(F)cc3)cc2c(OC)c1OC, CCN(CC(=O)Nc1ccccc1OC)CC(=O)Nc1sccc1C#N, COc1ccc([C@@H]2CC=C(C(=O)O)[C@H](c3cccc(Cl)c3)N2S(=O)(=O)c2ccc(Cl)cc2)cc1, Cn1cccc1C(=O)NC(=O)COC(=O)c1cc([N+](=O)[O-])ccc1Cl, CC(=O)c1cccc(NC(=O)N2C3CCC2CC(NC(=O)Nc2ccccc2)C3)c1 (stereo not drawn), N#C/C(=N\Nc1ccc([N+](=O)[O-])cc1)C(=N)N1CCOCC1, CCOC(=O)N/N=C1\CCS(=O)(=O)c2ccc(Cl)cc21, COCCNC(=O)CSc1nc2ccccc2c(=O)n1CC1CCCO1 (stereo not drawn), CCc1cccc(C)c1NC(=S)N(CCCN1CCN(C)CC1)Cc1cccs1, CCc1ccc(/C=C2/SC(N3CCOCC3)=NC2=O)cc1, Cc1cc(C)c(C#N)c(Cl)n1, Cc1oc(-c2cccs2)nc1CS(=O)CC(=O)NCCc1ccccc1 (stereo not drawn), COc1ccc(Nc2nc(C)nc3c2oc2ccccc23)cc1, COC(=O)[C@H](C)NC(=O)c1cc2c(cn1)[nH]c1ccccc12, COc1ccc(C(=O)Nc2nc3ccccc3s2)cc1, Cn1nc(CC(=O)Nc2ccc3c(c2)OCCO3)c2ccccc2c1=O, O=C(Cc1cccs1)Nc1cccc(-c2ccc3nncn3n2)c1, Cc1oc(C(C)(C)C)cc1C(=O)N1CCCC1C(=O)O (stereo not drawn), Cc1ccc(NC(=O)CCS(=O)(=O)c2ccc3c(c2)NC(=O)C(C)S3)cc1Cl (stereo not drawn), C(=N\Nc1nn2cnnc2c2ccccc12)/c1ccco1, Cc1ccc(NC(=O)CCn2nc(C)cc2C)cc1, COc1ccc(-c2cn3cc(C)ccc3n2)cc1OC, COc1ccc(CNC(=O)C2(CC3CC(c4ccccc4)=NO3)CCN(C(=O)C3CCCC3)CC2)cc1 (stereo not drawn), Nn1c(Cc2ccccc2)nc2cc(Cl)ccc2c1=O, COCCNC(=O)c1cccc(OC2CCN(Cc3cccc(C(C)=O)c3)CC2)c1, CC(Oc1cccc(Cl)c1)C(=O)Nc1nc(-c2ccccn2)cs1 (stereo not drawn), Cc1cc(C)c(C(=O)N2CCCC(Nc3ccc(C)c(C)c3)C2)o1 (stereo not drawn), Cc1[nH]c2ccccc2c1-c1nc2ccccc2[nH]1, CSc1ncccc1C(=O)OCc1ccc(Br)cc1, COc1ccc(-c2nn(-c3ccccc3)cc2C(=O)NC(=S)Nc2cc(Cl)ccc2Cl)cc1, CCOCCCn1c(=S)[nH]c2cc(C(=O)N3CCC(C(N)=O)(N4CCCCC4)CC3)ccc2c1=O, CCOc1c(Nc2ccc(C(C)C)cc2)c(=O)c1=O, O=C(Cc1cccs1)Nc1cccc(-c2nnc(-c3ccco3)o2)c1, O=C(NCc1ccncc1)c1ccc(Oc2ccccc2)cc1, CC(C)C[C@H](NC(=O)c1[nH]cnc1C(=O)N[C@@H](Cc1ccccc1)C(=O)OC(C)(C)C)C(=O)OC(C)(C)C, CC(C)(C)C(=O)CSc1ncnc2c1cnn2Cc1ccccc1, CCC(CO)NCc1ccc(OCC(O)c2ccccc2)c(OC)c1 (stereo not drawn), COc1c(O)ccc(/C=N\NC(=O)c2ccc3c(c2)OCO3)c1[N+](=O)[O-], O=C(CCCCn1c(=O)c2ccccc2n(CC(=O)NC2CCCC2)c1=O)NCc1ccco1, CC(=O)c1cccc(NC(=O)/C(=C\c2cccnc2)NC(=O)c2ccc(C)cc2)c1, C=C(C)c1cccc(C(C)(C)NC(=O)Nc2cccnc2)c1, COCCn1cnnc1SCC(=O)Nc1cc(OC)c([N+](=O)[O-])cc1C, Cc1ccc(NC(=O)CN(C)C(C)C(=O)Nc2ccc(S(=O)(=O)N3CCCC3)cc2)cc1 (stereo not drawn), O=C(NCc1cccnc1)c1ccc(-c2ccc(Cl)cc2)o1, CC(C)=NOCC(=O)Nn1c(COc2ccccc2)nc2ccccc2c1=O, O=C(Nc1ccc(F)cc1)c1ccc2ncsc2c1, CC(=O)Oc1ccc(/C=C/c2nc3ccccc3c(=O)o2)cc1, CCOc1ccc(OCCC(=O)N(CC(=O)Nc2ccccc2C(F)(F)F)Cc2ccco2)cc1, CN(C)/C=C/C(=O)c1nnn(C2CCCCC2)c1NC1CCCCC1
